# Measurements published in PubChem BioAssay (NCI).
# Where “and” joins values, the source holds several entries; their conditions need not be identical. Equal values may be shown once. The panel holds about 79,000 compounds, 15% with a hit somewhere; the sample as a whole holds those more often. Unmarked numbers belong to inactive results. Rule as the data show it: active = growth inhibition above about 70%; inactive = the rest.
# Test: NCI Yeast Anticancer Drug Screen. Data for the sgs1 mgt1 strain (AID 161);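 also: 0% = growth of cultures given vehicle only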
# Conditions: S. cerevisiae sgs1 mgt1 strain, at 50.0 µM, active compounds read high
# Procedure, shortened: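 Yeast cells carrying a defined DNA-repair defect were exposed to test compounds. Growth inhibition was measured relative to vehicle-treated controls.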
row,Compound,growth inhibition
1,CCCC1CC=CCC12C(=O)NC(=O)NC2=O (stereo not drawn),12.7%
2,N#Cc1ccc(CCl)cc1,7.45%
3,O=S(=O)(O)O/N=C(\Cc1ccccc1)SC1OC(CO)C(O)C(O)C1O (stereo not drawn),-2.55%
4,Cc1nc2ccc(Br)cc2c(=O)n1-c1ccc(N)cc1,-28.1%
5,Cc1cccc(C=NCCOCCOCCN=Cc2cccc(C)c2O)c1O.[Ni],-13.6%
6,CCC1(CCNC(=O)CNC(C)=O)C(=O)NC(=O)NC1=O,10.2%
7,CN1CCOC(c2ccccc2)c2ccsc2CC1 (stereo not drawn),35.2%
8,O=NN1CCNCC1,-16.7% and -13.2%
9,CN1C(=O)NC(C)(c2cccc(N(CCCl)CCCl)c2)C1=O (stereo not drawn),10.8%
10,CC1(CCl)COP(=O)(NN)OC1 (stereo not drawn),-3.85%
11,CCOC(=O)/C=C1\Nc2ccccc2C(c2ccccc2)=NC1OC(C)=O (stereo not drawn),22.6%
12,O=C(N=[C-]c1ccc[oH+]1)c1cccnc1.O=C(N=[C-]c1ccc[oH+]1)c1cccnc1.[Ni+2],-3.4%
13,O=c1oc2cc(O)ccc2c(O)c1C(c1ccccn1)c1c(O)c2ccc(O)cc2oc1=O,-13.7%

# Test: NCI Yeast Anticancer Drug Screen. Data for the cln2 rad14 strain (AID 165);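 also: 0% = growth equal to vehicle treated cultures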
# Conditions: S. cerevisiae cln2 rad14 strain, at 50.0 µM, active compounds read high
# Procedure, shortened: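 Yeast strain cln2 rad14, bearing defects in cell cycle control and DNA repair, serves as the test system; values reflect growth inhibition compared with vehicle.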
row,Compound,growth inhibition
1,Nc1ccccc1C(=O)Oc1ccccn1,13.6%
2,COc1ccc2c(c1O)-c1cc(O)cc3c1C(C2)NCC3 (stereo not drawn),7.25%
3,CN1CCCC(OC(=O)C(c2ccccc2)C2(O)CCCC2)C1 (stereo not drawn),-27.9%
4,NC(=O)c1ccc(NN=O)nc1,-9.85%
5,CC(=O)[O-].[Ni].c1ccc(/C(=N\Nc2ccccn2)c2ccccn2)cc1,-3.7%
6,[N-]=[N+]=CC(=O)OCC(N)C(=O)O (stereo not drawn),14.1%
7,CCN1C2CCC1CC(=O)C2,-11.9%
8,C[CH2][Sn]([CH2]C)([O]C(=O)c1ccc(F)cc1)[O]C(=O)c1ccc(F)cc1,15.1%
9,CCCN=Cc1ccccc1O.CCCN=Cc1ccccc1O.[Ni],-35.9%
10,C#CCOC(C(=O)OC1CCN(C)CC1)(c1ccccc1)c1ccccc1,-36.9%
11,CCOC(CNC(=O)c1ccc(S(=O)(=O)F)cc1)OCC,-5.9%
12,NS(=O)(=O)c1ccc([As]=O)cc1 (stereo not drawn),-6.9%
13,CSCCC(N)P(C)(=O)O (stereo not drawn),1.5%
14,NC1(O)C(=O)NC(=O)NC1=O,-28.1%
15,COc1cc(C2CNCc3cc(OC)c(O)cc32)ccc1O (stereo not drawn),-17.8%
16,O=[N+]([O-])c1cc(/C=N\NC(=S)NC2CN3CCC2CC3)ccc1Cl (stereo not drawn),0.15%
17,NC(=NC(c1ccccc1)c1ccccc1)N[N+](=O)[O-],2.95%
18,COc1ccc(NC(=O)C(=O)C(CC2C(=O)NC(=S)NC2=O)C(=O)c2ccc3ccccc3c2)c([N+](=O)[O-])c1 (stereo not drawn),-30.1%
19,CCOC(=O)/C(=C/c1ccc[nH]1)P(=O)(OCC)OCC,5.65%
20,O=C(O)C1C2Cc3ccccc3C21 (stereo not drawn),-5.9%

row,Compound,growth inhibition
1,N=C(N)c1nn[nH]n1,1.75%
2,O=P(O)(O)C(O)c1ccccc1 (stereo not drawn),-1.9%
3,O=P1(C(Cl)Cl)OCCCO1,-10.2%
4,COc1cccc(N2C(=O)C3C(C2=O)C2(Cl)C(Cl)=C(Cl)C3(Cl)C2(Cl)Cl)c1 (stereo not drawn),10.1%
5,COC(C)CCOC(=O)Cc1ccccc1 (stereo not drawn),-41%
6,N#CC(C#N)=Cc1ccc(Cl)cc1,3.45% and -9.95%
7,Cc1ccc(-n2cnc3c(N(CCCl)CCCl)ncnc32)cc1,5.55%
8,CCCC1CC=CCC12C(=O)NC(=O)NC2=O (stereo not drawn),-6.5%
9,N#Cc1ccc(CCl)cc1,-6.05%
10,O=S(=O)(O)O/N=C(\Cc1ccccc1)SC1OC(CO)C(O)C(O)C1O (stereo not drawn),-7%
11,Cc1nc2ccc(Br)cc2c(=O)n1-c1ccc(N)cc1,16.2%
12,Cc1cccc(C=NCCOCCOCCN=Cc2cccc(C)c2O)c1O.[Ni],1.25%
13,CCC1(CCNC(=O)CNC(C)=O)C(=O)NC(=O)NC1=O,-45.1%
14,CN1CCOC(c2ccccc2)c2ccsc2CC1 (stereo not drawn),0%
15,O=NN1CCNCC1,-24.5% and -9.25%
16,CN1C(=O)NC(C)(c2cccc(N(CCCl)CCCl)c2)C1=O (stereo not drawn),8.2%
17,CC1(CCl)COP(=O)(NN)OC1 (stereo not drawn),-28.7%
18,CCOC(=O)/C=C1\Nc2ccccc2C(c2ccccc2)=NC1OC(C)=O (stereo not drawn),23.6%
19,O=C(N=[C-]c1ccc[oH+]1)c1cccnc1.O=C(N=[C-]c1ccc[oH+]1)c1cccnc1.[Ni+2],-25.4%
20,O=c1oc2cc(O)ccc2c(O)c1C(c1ccccn1)c1c(O)c2ccc(O)cc2oc1=O,-1.85%
